The supplement of paper PMC3545927
The list shows a part of the results. How many sequences the whole screen found active is unknown.

Molecular target: furin, P09958
Experiment: furin cleavage Z-score vs untreated control; higher = more cleavage, active = 3.5 or more, inactive = 1 or less, 8 variable residues between constant flanks
Summary of the method: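 Reactions of 0.01 ml ran for 7.5, 15 or 30 min in 50 mM HEPES pH 7.5 with CaCl2 and NaCl, at 1:10 enzyme:substrate. In them, purified furin acted on bead-held 8-mer peptides fused to a cDNA oligonucleotide. The cleavage Z-score was obtained by lowess-adjusting log sequencing counts of released DNA against furin-free reactions and scaling by median absolute deviation.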

furin, P09958, sequence (P09958 whole entry): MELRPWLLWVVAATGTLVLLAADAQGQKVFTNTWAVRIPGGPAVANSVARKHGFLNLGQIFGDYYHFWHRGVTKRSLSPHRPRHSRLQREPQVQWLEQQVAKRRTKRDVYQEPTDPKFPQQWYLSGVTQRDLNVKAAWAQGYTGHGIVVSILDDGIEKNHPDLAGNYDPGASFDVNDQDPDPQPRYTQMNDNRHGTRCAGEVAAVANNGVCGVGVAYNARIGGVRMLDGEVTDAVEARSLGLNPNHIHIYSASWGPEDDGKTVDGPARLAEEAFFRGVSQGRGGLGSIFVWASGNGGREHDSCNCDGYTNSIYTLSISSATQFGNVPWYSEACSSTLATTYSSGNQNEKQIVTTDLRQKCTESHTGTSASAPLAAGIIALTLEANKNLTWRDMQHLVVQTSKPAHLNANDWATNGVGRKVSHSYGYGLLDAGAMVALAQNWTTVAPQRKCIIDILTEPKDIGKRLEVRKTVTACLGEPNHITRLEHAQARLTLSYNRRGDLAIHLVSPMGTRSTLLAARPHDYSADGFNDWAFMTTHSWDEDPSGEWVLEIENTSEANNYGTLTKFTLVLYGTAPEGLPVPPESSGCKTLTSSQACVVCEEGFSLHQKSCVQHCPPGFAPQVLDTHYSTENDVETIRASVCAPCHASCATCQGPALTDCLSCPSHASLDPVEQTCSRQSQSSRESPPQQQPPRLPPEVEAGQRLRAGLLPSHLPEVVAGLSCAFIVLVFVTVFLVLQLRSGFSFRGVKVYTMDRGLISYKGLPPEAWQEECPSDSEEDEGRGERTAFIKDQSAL

Row | Sequence | furin cleavage Z-score (7.5 min) | furin cleavage Z-score (15 min) | furin cleavage Z-score (30 min)
1 | CALVETWKKPAGNASASA [HC1309] | 0.819 (inactive) | 0.268 (inactive) | -0.773 (inactive)
2 | CAGIPFVSCQAGNASASA [HC1163] | -0.0749 (inactive) | 0.44 (inactive) | -1.36 (inactive)
3 | CATREVPCHRAGNASASA [HC2438] | 0.921 (inactive) | 2.06 | 2.03
4 | CADPRRRSRNAGNASASA [HC216] | 4.59 (active) | 5.65 (active) | 5.55 (active)
5 | CALINVRKRNAGNASASA [FS-1357] | 0.912 (inactive) | 2.51 | 1.58
6 | CALGIRSFRNAGNASASA [TR6] | 1.49 | 1.8 | -0.165 (inactive)
7 | CAKGGRKPARAGNASASA [HC1446] | -0.269 (inactive) | -0.328 (inactive) | -1.51 (inactive)
8 | CAKGGRRSRNAGNASASA [FS-340] | 4.05 (active) | 5.15 (active) | 6.68 (active)
9 | CALGGRRKRNAGNASASA [FS-1356] | 11.1 (active) | 12.5 (active) | 7.53 (active)
10 | CAVGIYLLPNAGNASASA [HC1662] | 0.402 (inactive) | 0.33 (inactive) | -0.482 (inactive)
11 | CAPDLGVRVCAGNASASA [HC1452] | -1.67 (inactive) | -0.653 (inactive) | -0.786 (inactive)
12 | CARFDRSVEKAGNASASA [FS-2013] | 2.17 | 0.744 (inactive) | 3.51 (active)
13 | CARFRRDLVKAGNASASA [FS-1892] | 3.6 (active) | 6.06 (active) | 7.08 (active)
14 | CARFDRSSGPAGNASASA [FS-3220] | -0.295 (inactive) | 1.66 | 0.428 (inactive)
15 | CARFRREVEKAGNASASA [FS-2490] | 9.16 (active) | 8.26 (active) | 9.23 (active)
16 | CARVFRQVEKAGNASASA [FS-2386] | -1.6 (inactive) | -2.06 (inactive) | -1.6 (inactive)
17 | CARNIRSGVHAGNASASA [FS-3006] | -0.391 (inactive) | -0.599 (inactive) | -0.61 (inactive)
18 | CAEVVTSTWNAGNASASA [HC2261] | -0.954 (inactive) | 1.01 | 0.548 (inactive)
19 | CAGGVVLVGLAGNASASA [HC570] | -0.221 (inactive) | 0.261 (inactive) | -0.661 (inactive)
20 | CAEPRRQRRLAGNASASA [FS-1118] | 3.93 (active) | 4.47 (active) | 4.27 (active)
21 | CALPSRETRYAGNASASA [FS-1364] | 2.17 | 1.29 | -0.268 (inactive)
22 | CAGDSRQRRLAGNASASA [FS-424] | -0.0244 (inactive) | 0.999 (inactive) | 0.163 (inactive)

Row | Sequence | furin cleavage Z-score (7.5 min) | furin cleavage Z-score (15 min) | furin cleavage Z-score (30 min)
23 | CALPSRLRRMAGNASASA [FS-55] | 9.43 (active) | 11.4 (active) | 8.99 (active)
24 | CAWQRRLRRLAGNASASA [FS-895] | 3.85 (active) | 5.94 (active) | 6.13 (active)
25 | CAFLTRLRRPAGNASASA [FS-769] | -0.966 (inactive) | -0.023 (inactive) | 0.341 (inactive)
26 | CASRGRLRRLAGNASASA [FS-1572] | 4.39 (active) | 6.32 (active) | 6.52 (active)
27 | CAPRWIWFCLAGNASASA [HC1655] | 2.54 | 0.216 (inactive) | 2.32
28 | CADYEPPVVHAGNASASA [HC1313] | -0.331 (inactive) | -1.03 (inactive) | 0.818 (inactive)
29 | CARKKRVHFHAGNASASA [FS-2271] | -0.215 (inactive) | -0.15 (inactive) | 0.343 (inactive)
30 | CAKKSRKSRPAGNASASA [FS-43] | -1.56 (inactive) | -0.706 (inactive) | -1.33 (inactive)
31 | CAKKSRSGRHAGNASASA [FS-1635] | 1.49 | 3.83 (active) | 4.08 (active)
32 | CARKKRSGRHAGNASASA [FS-2968] | 8.42 (active) | 11.9 (active) | 8.64 (active)
33 | CAKKSRAERKAGNASASA [FS-676] | -0.262 (inactive) | -0.389 (inactive) | 0.536 (inactive)
34 | CAYGMWPLLLAGNASASA [HC556] | 1.73 | 0.0218 (inactive) | -0.323 (inactive)
35 | CATTPCSGHWAGNASASA [HC1915] | -0.316 (inactive) | 1.87 | 0.16 (inactive)
36 | CAAHGIDPNIAGNASASA [HC796] | -0.768 (inactive) | -0.681 (inactive) | 0.0731 (inactive)
37 | CATTPCDGSWAGNASASA [HC72] | 0.037 (inactive) | 1.11 | 0.507 (inactive)
38 | CAMEECSLHLAGNASASA [HC1725] | -0.0304 (inactive) | 0.668 (inactive) | 0.792 (inactive)
39 | CAREGRLKRDAGNASASA [FS-1256] | 11.7 (active) | 13 (active) | 11 (active)
40 | CARYGRFLQPAGNASASA [FS-3134] | 0.584 (inactive) | 1.53 | 0.786 (inactive)
41 | CAKRSHLKRDAGNASASA [FS-680] | 6.24 (active) | 7.72 (active) | 6.62 (active)
42 | CARYGRCKRDAGNASASA [FS-715] | 15.2 (active) | 15.5 (active) | 11.9 (active)
43 | CAREGRSKALAGNASASA [FS-2911] | 0.205 (inactive) | 2.53 | 0.493 (inactive)
44 | CAKQLRLKRDAGNASASA [FS-814] | 15 (active) | 13.5 (active) | 10.4 (active)
